Assay results as given in PubChem BioAssay (Tox21).
“And” between values parts separate entries of the source, which are not always exact repeats. Equal entries are not always repeated. Inconclusive results are not listed. The source holds several records for some structures; these can differ, active in one and inactive in another. The source made the active and inactive calls. Unless noted, the call rests on the fitted dose curve; in most records, active means well fitted curve in the direction sought with a large enough effect in the repeat runs; inconclusive means weak or mixed curves; inactive means no such curve, though single readings can be large; an effect the other way counts as inactive or inconclusive.

Experiments:
[1] = qHTS assay to identify small molecule antagonists of the estrogen related receptor (ERR) signaling pathway from Tox21 library - cell viability counter screen (AID 1224834); further: nearly all actives have a fitted effect of over 30% in size; further: potency means the concentration at half of the fitted maximal effect
Procedure, shortened: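 In this quantitative HTS format, ERR cells receive compounds in DMSO and are incubated for 17.5 h at 37 C. Live-cell protease activity is then detected with CellTiter-Fluor.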

[2] = target: Luciferin 4-monooxygenase (Photinus pyralis) (UniProt P08659); test: qHTS assay to identify small molecule inhibitors of firefly luciferase (AID 1224835); further: nearly all actives have a fitted effect of over 25% in size; further: potency means the concentration at half of the fitted maximal effect
Sequence of Luciferin 4-monooxygenase (Photinus pyralis) (P08659 whole entry, looked up): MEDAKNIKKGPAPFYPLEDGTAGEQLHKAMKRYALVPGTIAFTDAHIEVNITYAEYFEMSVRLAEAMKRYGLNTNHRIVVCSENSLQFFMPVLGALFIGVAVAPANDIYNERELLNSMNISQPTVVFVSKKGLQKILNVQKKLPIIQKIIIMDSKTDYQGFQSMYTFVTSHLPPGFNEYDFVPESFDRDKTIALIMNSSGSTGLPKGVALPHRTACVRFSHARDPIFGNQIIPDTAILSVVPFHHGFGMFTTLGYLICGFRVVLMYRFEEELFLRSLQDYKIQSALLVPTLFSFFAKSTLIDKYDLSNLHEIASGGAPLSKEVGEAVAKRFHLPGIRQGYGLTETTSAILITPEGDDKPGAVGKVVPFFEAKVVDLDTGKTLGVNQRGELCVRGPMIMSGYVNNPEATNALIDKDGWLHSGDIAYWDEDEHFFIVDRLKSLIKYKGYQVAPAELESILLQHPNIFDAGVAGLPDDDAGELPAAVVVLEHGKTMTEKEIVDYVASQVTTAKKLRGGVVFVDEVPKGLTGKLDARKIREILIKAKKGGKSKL
Procedure, shortened: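 Inhibition of purified Photinus luciferase is measured by luminescence. Substrate levels (D-luciferin, ATP) sit at their KM values. Each compound is tested in a concentration series.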

[3] = qHTS assay to identify small molecule agonists of the constitutive androstane receptor (CAR) signaling pathway - cell viability counter screen (AID 1224836); further: nearly all actives have a fitted effect of over 45% in size; further: potency means the concentration at half of the fitted maximal effect
Procedure, shortened: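 Fluorescence from CellTiter-Fluor indicates live cells after 23 h exposure. The human hepatoma line expresses hCAR and a CYP2B6-2.2kb reporter. Incubation medium contains 0.75 uM PK11195 (final).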

[4] = qHTS assay to identify small molecule antagonists of the constitutive androstane receptor (CAR) signaling pathway - cell viability counter screen (AID 1224837); further: nearly all actives have a fitted effect of over 45% in size; further: potency means the concentration at half of the fitted maximal effect
Procedure, shortened: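 In quantitative HTS format, compounds at 15 concentrations were applied to HepG2 cells double-transfected with hCAR and CYP2B6-2.2kb under 50 nM CITCO stimulation; live-cell protease activity was read after 23 hr via CellTiter-Fluor.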

[5] = target: Nuclear receptor subfamily 1 group I member 3 (Homo sapiens) (UniProt Q14994); test: qHTS assay to identify small molecule antagonists of the constitutive androstane receptor (CAR) signaling pathway (AID 1224838); further: nearly all actives have a fitted effect of over 40% in size
Sequence of Nuclear receptor subfamily 1 group I member 3 (Homo sapiens) (Q14994 whole entry, looked up): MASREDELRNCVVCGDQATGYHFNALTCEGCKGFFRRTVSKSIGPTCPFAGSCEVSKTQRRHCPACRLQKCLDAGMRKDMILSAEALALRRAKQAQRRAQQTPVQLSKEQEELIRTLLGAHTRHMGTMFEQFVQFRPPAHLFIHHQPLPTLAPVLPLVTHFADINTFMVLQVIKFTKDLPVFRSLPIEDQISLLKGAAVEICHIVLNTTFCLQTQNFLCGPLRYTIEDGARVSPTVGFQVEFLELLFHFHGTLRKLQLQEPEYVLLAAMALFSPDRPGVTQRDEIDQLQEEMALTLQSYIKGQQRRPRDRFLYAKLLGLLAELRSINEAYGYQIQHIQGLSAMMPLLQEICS
Procedure, shortened: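 CITCO-stimulated (50 nM final) HepG2 cells stably transfected with hCAR and CYP2B6-2.2kb luciferase were exposed to compounds at 15 concentrations for 24 h at 37 C/5% CO2. A luciferase reagent was added and luminescence recorded after 30 min.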

[6] = target: Nuclear receptor subfamily 1 group I member 3 (Homo sapiens) (UniProt Q14994); test: qHTS assay to identify small molecule agonists of the constitutive androstane receptor (CAR) signaling pathway (AID 1224839);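 further: HepG2 cells stably carrying human CAR and a CYP2B6 luciferase reporter; nearly all actives have a fitted effect of over 15% in size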
Procedure, shortened: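 Stable hCAR/CYP2B6-2.2kb HepG2 line in DMEM with 10% FBS; compounds (15 concentrations) and 0.75 uM PK11195 final, 24 h at 37 C/5% CO2, then ONE-Glo luminescence after 30 min.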

[7] = qHTS assay to identify small molecule antagonists of the estrogen related receptor signaling pathway with the pleiotropic PPARgamma coactivator (PGC) from Tox21 10K library - cell viability counter screen (AID 1224840; active means well fitted cell-killing curve with a large enough effect in the repeat runs, not every such curve was filed as active; further: nearly all actives have a fitted effect of over 40% in size; further: potency means the concentration at half of the fitted maximal effect)
Procedure, shortened: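 Viability counter screen, PGC/ERR cells: 17.5 h compound exposure at 37 C, CellTiter-Fluor fluorescence endpoint.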

[8] = qHTS assay to identify small molecule antagonists of the estrogen related receptor signaling pathway with the pleiotropic PPARgamma coactivator (PGC) from Tox21 10K library (AID 1224841; call rule not given here; further: actives are mostly falling curves and most rising ones were filed inactive; nearly all actives have a fitted effect of over 50% in size)
Procedure, shortened: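 In the PGC/ERR line, DMSO solutions of test chemicals are pin-delivered to 2,000 cells/well six hours after dispensing. Following eighteen hours' incubation, One-Glo reagent is added and luminescence recorded.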

[9] = qHTS assay to identify small molecule agonists of the estrogen related receptor signaling pathway with the pleiotropic PPARgamma coactivator (PGC) from Tox21 10K library (AID 1224842); further: nearly all actives have a fitted effect of over 15% in size
Procedure, shortened: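 Luminescence from One-Glo (30 min, room temperature) measured after PGC/ERR cells had 18 h at 37 C with pinned compound (23 nL in DMSO). Cells had been seeded at 2,000 per well and pre-incubated 6 h.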

[10] = target: Thyrotropin receptor (Homo sapiens) (UniProt P16473); test: qHTS assay to identify small molecule agonists of the thyroid stimulating hormone receptor (TSHR) signaling pathway (AID 1224843; calls by dose curve; further: nearly all actives have a fitted effect of over 45% in size; further: potency means the concentration at half of the fitted maximal effect)
Sequence of Thyrotropin receptor (Homo sapiens) (P16473 whole entry, looked up): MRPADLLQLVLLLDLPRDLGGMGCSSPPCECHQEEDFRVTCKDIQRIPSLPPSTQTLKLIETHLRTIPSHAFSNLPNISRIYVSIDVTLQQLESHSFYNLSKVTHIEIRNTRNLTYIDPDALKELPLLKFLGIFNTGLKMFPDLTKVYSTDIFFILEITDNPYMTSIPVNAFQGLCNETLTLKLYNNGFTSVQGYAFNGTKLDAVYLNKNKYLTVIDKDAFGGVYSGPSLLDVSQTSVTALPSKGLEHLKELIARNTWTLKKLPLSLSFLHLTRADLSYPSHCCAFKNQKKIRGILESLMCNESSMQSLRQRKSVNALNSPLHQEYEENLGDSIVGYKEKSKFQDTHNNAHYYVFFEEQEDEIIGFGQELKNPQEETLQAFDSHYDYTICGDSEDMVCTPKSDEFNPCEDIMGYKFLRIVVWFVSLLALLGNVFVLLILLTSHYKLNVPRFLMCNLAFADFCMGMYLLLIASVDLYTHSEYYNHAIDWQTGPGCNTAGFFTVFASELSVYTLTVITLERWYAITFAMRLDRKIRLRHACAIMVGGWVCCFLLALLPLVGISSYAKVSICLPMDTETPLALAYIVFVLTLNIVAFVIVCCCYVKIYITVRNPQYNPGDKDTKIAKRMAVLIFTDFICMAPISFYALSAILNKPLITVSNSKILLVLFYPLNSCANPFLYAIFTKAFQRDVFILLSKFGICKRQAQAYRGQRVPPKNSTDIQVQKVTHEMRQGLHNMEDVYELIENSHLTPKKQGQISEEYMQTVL
Procedure, shortened: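 Agonist activity read as cAMP rise via d2/cryptate HTRF competition, 1 h room-temperature detection, in HEK293 cells expressing TSHR. Fifteen-point titrations, each run in triplicate, with a 30 min room-temperature incubation beforehand.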

[11] = qHTS assay to identify small molecule agonists of the hypoxia (HIF-1) signaling pathway - cell viability counter screen (AID 1224844; calls by dose curve; further: nearly all actives have a fitted effect of over 50% in size; further: potency means the concentration at half of the fitted maximal effect)
Procedure, shortened: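 Same wells as the HIF-1 reporter screen; ME-180 cells carrying HRE-bla, 17 hr treatment at 37C; CellTiter-Glo luminescence read after 30 min at room temperature.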

[12] = qHTS assay to identify small molecule agonists of H2AX (AID 1224845; active means well fitted activation curve with a large enough effect in the signal ratio in the repeat runs, not every such curve was filed as active; the % refers to the signal ratio)
Procedure, shortened: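 Phospho-H2AX Ser139 measured by HTRF (ex 320 nm; em 665 and 620 nm) after 24 hr antibody incubation. Compounds, 15 concentrations, 0.76% DMSO, were applied to CHO-K1 cells for 3hr at 37C before lysis.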

[13] = qHTS assay to identify small molecule agonists of the hypoxia (HIF-1) signaling pathway (AID 1224846; active means well fitted activation curve with a large enough effect in the signal ratio in the repeat runs, not every such curve was filed as active; the % refers to the signal ratio)
Procedure, shortened: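 In ME-180 cells bearing an HRE-bla construct, 17 h treatment with DMSO-dissolved compounds at 37C was followed by CCF4-AM loading to quantify reporter induction.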

[14] = qHTS assay to identify small molecule agonists of H2AX - cell viability counter screen (AID 1224847; calls by dose curve; further: nearly all actives have a fitted effect of over 30% in size; further: potency means the concentration at half of the fitted maximal effect; on activity change, negative = cytotoxicity: top concentration of the series differs between compounds)
Procedure, shortened: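 Viability of CHO-K1 (wild type) cells after 3 hr compound exposure was measured by CellTiter-Glo luminescence.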

[15] = qHTS assay to identify small molecule antagonists of the estrogen related receptor (ERR) signaling pathway from Tox21 library (AID 1224848); further: nearly all actives have a fitted effect of over 50% in size; further: potency means the concentration at half of the fitted maximal effect
Procedure, shortened: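 Luciferase luminescence (ONE-Glo, 30 min room temperature) was the read-out. Cells of the NTP-supplied ERR line, 2,000 per well, were given 6 h at 37 C before compound addition in DMSO and 18 h exposure at 37 C.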

[16] = qHTS assay to identify small molecule agonists of the estrogen related receptor (ERR) signaling pathway from Tox21 library (AID 1224849; calls by dose curve; further: nearly all actives have a fitted effect of over 15% in size); settings: ERR reporter cell line, ONE-Glo luciferase, 18 h
Procedure, shortened: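 Reporter cells (ERR, NTP source) treated with Tox21 10K compounds 18 h, 37 C. Readout: ONE-Glo luminescence, 30 min RT.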

[17] = qHTS RealTime-Glo MT Cell Viability Assay in HepG2 cells - 24 hour (AID 1224867); further: nearly all actives have a fitted effect of over 50% in size; further: potency means the concentration at half of the fitted maximal effect
Procedure, shortened: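 Viability was tracked continuously by NanoLuc luminescence from prosubstrate reduced by living HepG2 cells, at successive time points over 40 h of compound exposure. Cells with reagent were preincubated 5 h at 37 °C before compound addition.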

[18] = qHTS RealTime-Glo MT Cell Viability Assay in HEK293 cells - 32 hour (AID 1224868); further: nearly all actives have a fitted effect of over 50% in size; further: potency means the concentration at half of the fitted maximal effect
Procedure, shortened: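 Viability tracked continuously by luminescence as live cells reduce a prosubstrate for NanoLuc; HEK293 cells preincubated 5 h, compound-treated at 37 C, and read at 0, 8, 16, 24, 32 and 40 h.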

[19] = A CellTox Green Cytotoxicity Assay to monitor cytotoxicity in HEK293 cells - 0 hour (AID 1224869); further: nearly all actives have a fitted effect of over 50% in size
Procedure, shortened: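 Homogeneous no-lysis format: HEK293 cell suspension mixed with CellTox Green reagent, seeded, incubated 5 h at 37 C/5% CO2, then dosed by pintool with compound in DMSO.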

[20] = qHTS assay to identify small molecule agonists of the estrogen related receptor signaling pathway with the pleiotropic PPARgamma coactivator (PGC) (AID 1224823)
Procedure, shortened: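 Luminescence from One-Glo reagent (30 min, room temperature) was read after 18 h compound treatment at 37 C of PGC/ERR cells plated 6 h beforehand; compounds delivered in DMSO by pin tool.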

[21] = at 92.4 µM (top of the series) unless noted
On the % scale 0 is the no-effect control and ±100 the full control effect.

FC1(F)C(F)(F)C(F)(F)C2(F)C(F)(F)C(F)(F)C(F)(F)C(F)(F)C2(F)C1(F)F (configuration not stated)
inactive: Potency [1] | Potency [2] | Potency [3] | Potency [4] | Potency [5] | Potency [6] | Potency [7] | Potency [8] | outcome [9] | Potency [10] | Potency [11] | outcome [12] | outcome [13] | Potency [14] | Potency [15] | activity change, positive = activation [16, 21] 2.28% [at 42.5 µM] | Potency [17] | Potency [18] | Potency [19]

C[C@](N)(Cc1ccc(O)cc1)C(=O)O
inactive: outcome [20] | viability change, negative = cytotoxic [1] 1.82% [at 8.39 µM] | activity change, negative = inhibition [2] 0.0392% [at 10.5 µM] | viability change, negative = cytotoxic [3] 11.1% [at 8.39 µM] | activity change, negative = cytotoxicity [4] 2.5% [at 8.39 µM] | viability change, negative = cytotoxic [7] -0.23% [at 8.39 µM] | activity, negative = inhibition [8] -1.66% [at 8.39 µM] | activation [9] -0.549% [at 8.39 µM] | activation [10] -7.31% [at 8.39 µM] | activity change, negative = cytotoxicity [11] 3.27% [at 6.97 µM] | activation (H2AX phosphorylation) [12] -0.087% [at 14 µM] | activity change, negative = cytotoxicity [14] 2.42% [at 14 µM] | activity, negative = inhibition [15] 3.87% [at 8.39 µM] | activity change, positive = activation [16, 21] 2.18% [at 8.39 µM] | activity change, negative = cytotoxicity [17] 0.0825% [at 6.97 µM] | cytotoxicity [19] 5.11% [at 6.97 µM]

CC(C)NCCCC1(C(N)=O)c2ccccc2-c2ccccc21
inactive: Potency [1] | Potency [2] | Potency [3] | Potency [4] | Potency [5] | Potency [6] | Potency [7] | Potency [8] | outcome [9] | Potency [10] | Potency [11] | outcome [12] | outcome [13] | Potency [14] | Potency [15] | activity change, positive = activation [16, 21] 9.55% [at 42.5 µM] | Potency [17] | Potency [18] | Potency [19]

CC(C[N+](C)(C)C)OC(N)=O (configuration not stated)
inactive: outcome [20] | Potency [1] | Potency [3] | Potency [4] | Potency [5] | Potency [6] | Potency [7] | Potency [8] | outcome [9] | outcome [12] | Potency [14] | Potency [15] | activity change, positive = activation [16, 21] 3.25% [at 42.5 µM] | Potency [17] | Potency [18] | Potency [19]

CN(C)CCCN1c2ccccc2CCc2ccc(Cl)cc21
active: Potency [1] 54.5 µM and 23.7 µM | Potency [3] 48.6 µM and 29.8 µM | Potency [4] 48.6 µM | Potency [11] 49 µM | Potency [14] 113 µM | Potency [15] 68.6 µM | Potency [17] 49 µM and 23.9 µM | Potency [18] 34.7 µM and 21.3 µM
54.5 µM (active) and inactive: Potency [7]
inactive: outcome [20] | Potency [6] | outcome [9] | Potency [10] | activity change, positive = activation ([16]; at 42.5 µM (top of the series)) -18.5% | activity change, positive = activation ([16]; at 92.4 µM (top of the series)) -78.1% | Potency [19]

C1CN(CCOCCN2CCOCC2)CCO1
inactive: Potency [1] | Potency [2] | Potency [3] | Potency [4] | Potency [5] | Potency [6] | Potency [7] | Potency [8] | outcome [9] | Potency [10] | Potency [11] | outcome [12] | outcome [13] | Potency [14] | Potency [15] | activity change, positive = activation [16, 21] -7.8% | Potency [17] | Potency [18] | Potency [19]

CCc1ccc(O)c(OC)c1
inactive: Potency [1] | Potency [2] | Potency [3] | Potency [4] | Potency [5] | Potency [6] | Potency [7] | Potency [8] | outcome [9] | Potency [10] | Potency [11] | outcome [12] | outcome [13] | Potency [14] | Potency [15] | activity change, positive = activation [16, 21] 4.86% | Potency [17] | Potency [18] | Potency [19]

CC(C)(O)C(=O)c1ccccc1
inactive: Potency [1] | Potency [2] | Potency [3] | Potency [4] | Potency [5] | Potency [6] | Potency [7] | Potency [8] | outcome [9] | Potency [10] | Potency [11] | outcome [12] | outcome [13] | Potency [14] | Potency [15] | activity change, positive = activation [16, 21] 0.982% | Potency [17] | Potency [18] | Potency [19]

COC(=O)C1=C(C)NC(C)=C(C(=O)OC)C1c1ccccc1[N+](=O)[O-]
40 µM (active) and inactive: Potency [2]
49 µM (active) and inactive: Potency [11]
54.5 µM (active) and inactive: Potency [1] | Potency [10]
inactive: outcome [20] | Potency [3] | Potency [4] | Potency [7] | Potency [8] | outcome [9] | outcome [12] | Potency [14] | Potency [15] | activity change, positive = activation ([16]; at 42.5 µM (top of the series)) -8.97% | activity change, positive = activation ([16]; at 92.4 µM (top of the series)) -13.3% | Potency [17] | Potency [18] | Potency [19]

O=C(O)Cc1ccc(CCNS(=O)(=O)c2ccc(Cl)cc2)cc1
inactive: Potency [1] | Potency [2] | Potency [3] | Potency [4] | Potency [5] | Potency [6] | Potency [7] | Potency [8] | outcome [9] | Potency [10] | Potency [11] | outcome [12] | outcome [13] | Potency [14] | Potency [15] | activity change, positive = activation [16, 21] 0.244% [at 42.5 µM] | Potency [17] | Potency [18] | Potency [19]

CC(=O)OC/C=C(\C)CC/C=C(\C)CCC=C(C)C
inactive: Potency [1] | Potency [2] | Potency [3] | Potency [4] | Potency [5] | Potency [6] | Potency [7] | Potency [8] | outcome [9] | Potency [10] | Potency [11] | outcome [12] | outcome [13] | Potency [14] | Potency [15] | Potency [17] | Potency [18] | Potency [19]

COc1ccc2c(c1)c(CC(=O)OCC(=O)O)c(C)n2C(=O)c1ccc(Cl)cc1
inactive: Potency [1] | Potency [2] | Potency [3] | Potency [4] | Potency [5] | Potency [6] | Potency [7] | Potency [8] | outcome [9] | Potency [10] | Potency [11] | outcome [12] | outcome [13] | Potency [14] | Potency [15] | activity change, positive = activation [16, 21] 3.06% [at 42.5 µM] | Potency [17] | Potency [18] | Potency [19]
